From PubChem BioAssay (EPA / NIEHS)
Activity calls are given as the source filed them. How the source made its calls: active means hit-call score of the fitted dose curve at least 0.9, where 1 is the maximum; inactive means score below 0.9.

Experiment: ATG_E_Box_CIS: Attagene CIS-FACTORIAL HepG2 Assay for human Enhancer Box (E-box) (AID 2282936)
Conditions: HepG2 E-box cis-reporter transcription, actives raise or lower the signal
Experimental: ATG_CIS is a cell-based, multiplexed-readout assay that uses HepG2, a human liver cell line, with measurements taken at 24 hours after chemical dosing in a 24-well plate.ATG_E_Box_CIS is one of 52 assay component(s) measured or calculated from the ATG_CIS assay. It is designed to make measurements of mRNA induction, a form of inducible reporter, as detected with fluorescence intensity signals by Reverse transcription polymerase chain reaction (RT-PCR) and Capillary electrophoresis technology.Data from the assay component ATG_E_Box_CIS was analyzed into 1 assay endpoint. This assay endpoint, ATG_E_Box_CIS, was analyzed with bidirectional fitting relative to DMSO as the negative control and baseline of activity. Using a type of inducible reporter, measures of mRNA for gain or loss-of-signal activity can be used to understand the reporter gene at the transcription factor-level as they relate to the gene USF1. Furthermore, this assay endpoint can be referred to as a primary readout, because this assay has produced multiple assay endpoints where this one serves a reporter gene function. To generalize the intended target to other relatable targets, this assay endpoint is annotated to the dna binding intended target family, where the subfamily is basic helix-loop-helix protein.
Human liver HepG2 cells are transiently transfected with multiple reporter transcription units (MRTUs) in 6-well plates using FuGene 6 reagent (Roche; 3 ml FuGene/1 mg DNA). The MRTU constructs are regulated by a cis-regulating element (promoter). […] A major difference between the CIS and TRANS system is that in CIS activities of endogenous TFs are measured, whereas the TRANS assay evaluates changes in activities of exogenous, chimeric NR-Gal4 proteins. […] At the end of 24 hour incubation, total RNA was isolated using TriZol reagent (Invitrogen). The isolated RNA is then reverse-transcribed using oligo(dT) primer and Mo-MLV reverse transcriptase (Invitrogen) with DNAse I (Ambion) treatment for 30 min. The one-tenth of the produced cDNA was amplified by PCR using Taq DNA polymerase (Invitrogen) and two reporter sequence-specific primers. The PCR products were fluorescently labeled by primer extension with 6-arboxyfluorescein (6-FAM) 5'-labeled reporter sequence-specific primer (2 min at 95 C, 20 s at 68 C and 10 min at 72 C) and these products were digested with 5U of HpaI (New England Biolabs) for 2h at 37 C. The fragments were purified using Qiaquick PCR columns (Qiagen), analyzed on an ABI 3130xL genetic analyzer (Applied Biosystems) with peak positions identified by using a set of X-rhodamine (ROX)-labeled MapMarker1000 molecular weight standards (BioVentures). The raw capillary electrophoresis data was processed using Attagraph software (Attagene).

**Q.** For `Nc1cc(Cl)cc(C(=O)O)c1Cl`, which outcome is on record?
**A.** inactive

**Q.** Which outcome does the source give for `N#CC(Br)(Br)C(N)=O` here?
**A.** inactive

**Q.** With `[O-][Cl+]O` as the compound, how does the outcome read?
**A.** inactive

**Q.** For `CN(C)C(=O)Nc1ccc(Cl)cc1`, which outcome is on record?
**A.** inactive

**Q.** Which outcome does the source give for `Nc1ccc(Cl)cc1N` here?
**A.** inactive

**Q.** Which outcome does the source give for `Oc1ccccc1Cl` here?
**A.** inactive

**Q.** Which outcome does the source give for `c1ccc(N=Nc2ccccc2)cc1` here?
**A.** inactive

**Q.** With `CCCSC(=O)N(CCC)CCC` as the compound, how does the outcome read?
**A.** inactive

**Q.** With `COP(=S)(OC)SCN1C(=O)c2ccccc2C1=O` as the compound, how does the outcome read?
**A.** inactive

**Q.** For `c1ccc(C2CO2)cc1` (stereo not given), which outcome is on record?
**A.** inactive

**Q.** For `O=Cc1ccco1`, which outcome is on record?
**A.** inactive

**Q.** For `c1ccc2c(c1)oc1ccccc12`, which outcome is on record?
**A.** inactive

**Q.** With `CN(C)c1ccc(C(=O)c2ccc(N(C)C)cc2)cc1` as the compound, how does the outcome read?
**A.** inactive

**Q.** For `CCOC(=O)[C@]1(c2ccccc2)Oc2ccccc2[C@@H]1N`, which outcome is on record?
**A.** inactive

**Q.** With `O=[N+]([O-])c1ccc(Oc2ccc(Cl)cc2Cl)cc1` as the compound, how does the AC50 read?
**A.** 71.5 µM (active)

**Q.** With `CC(C)(C)OOC(C)(C)CCC(C)(C)OOC(C)(C)C` as the compound, how does the outcome read?
**A.** inactive

**Q.** For `COC(=O)c1ccccc1N`, which outcome is on record?
**A.** inactive

**Q.** Which outcome does the source give for `Cc1ccc(N)cc1` here?
**A.** inactive

**Q.** For `CC(C)(C)OOC(=O)c1ccccc1`, which outcome is on record?
**A.** inactive

**Q.** Which outcome does the source give for `C[N+](C)(C)CC1CO1` (stereo not given) here?
**A.** inactive

**Q.** Which outcome does the source give for `O=C(Oc1ccc(Br)cc1)N1CCN2CCC1CC2` here?
**A.** inactive

**Q.** For `CCOc1cccc(C2(N3CCN(c4ccccc4)CC3)CCC(C)CC2)c1` (stereo not given), which outcome is on record?
**A.** inactive

**Q.** For `ClCCOCCCl`, which outcome is on record?
**A.** inactive

**Q.** For `OCCCl`, which outcome is on record?
**A.** inactive

**Q.** For `O=C(N[C@H](c1ccccc1)[C@@H]1CN2CCC1CC2)c1c(Cl)ccc(C(F)(F)F)c1Cl`, which outcome is on record?
**A.** inactive

**Q.** For `Brc1ccc(Oc2ccccc2)cc1`, which outcome is on record?
**A.** inactive

**Q.** With `Cc1ccc(N=C=O)cc1N=C=O` as the compound, how does the outcome read?
**A.** inactive

**Q.** Which AC50 does the source give for `Nc1ccc(N=Nc2ccccc2)cc1` here?
**A.** 100 µM (active)

**Q.** For `Clc1ccc(Cl)c(Cl)c1`, which outcome is on record?
**A.** inactive

**Q.** For `CCC12COCN1COC2`, which outcome is on record?
**A.** inactive

**Q.** Which outcome does the source give for `Cc1cc(N=Nc2ccccc2C)ccc1N` here?
**A.** inactive

**Q.** With `CO[C@@H]1[C@H](OC(=O)NC(=O)CCl)CC[C@]2(CO2)[C@H]1[C@@]1(C)O[C@@H]1CC=C(C)C` as the compound, how does the outcome read?
**A.** inactive

**Q.** With `C=CCc1ccc2c(c1)OCO2` as the compound, how does the outcome read?
**A.** inactive

**Q.** With `Cn1cc(-c2ccccc2)c(=O)c(-c2cccc(C(F)(F)F)c2)c1` as the compound, how does the AC50 read?
**A.** 55 µM (active)

**Q.** With `ClC1=C(Cl)[C@]2(Cl)[C@H]3[C@H]([C@@H]4C=C[C@H]3C4)[C@@]1(Cl)C2(Cl)Cl` as the compound, how does the outcome read?
**A.** inactive

**Q.** For `CC(C)(O)c1cnn2c(-c3ccc(F)c(-c4c(F)cccc4C#N)c3)cnc2n1`, which outcome is on record?
**A.** inactive

**Q.** Which outcome does the source give for `Cc1cccc(N)c1N` here?
**A.** inactive

**Q.** With `N#CC(Br)Br` as the compound, how does the outcome read?
**A.** inactive

**Q.** With `CC(C)(C)C(O)(CCc1ccc(Cl)cc1)Cn1cncn1` (stereo not given) as the compound, how does the outcome read?
**A.** inactive

**Q.** With `c1ccc(NNc2ccccc2)cc1` as the compound, how does the outcome read?
**A.** inactive
